How the values were obtained:
[1] = tested on: Botulinum neurotoxin type F light chain protease (Clostridium botulinum); experiment: Botulinum neurotoxin type F light chain protease inhibition, multiplex microsphere flow cytometry, validation set (AID 588459); conditions: multiplex microsphere protease substrate cleavage assay, at 10 µM, stronger effect = higher value
[2] = molecular target: Botulinum neurotoxin type A (Clostridium botulinum) (UniProt P0DPI0); experiment: BoNT/A light chain protease inhibitors, biochemical, multiplex microsphere flow cytometry, validation set (AID 588460); conditions: at 10 µM, stronger effect = higher value
[3] = molecular target: Lethal factor (Bacillus anthracis) (UniProt P15917); experiment: Lethal factor protease inhibitors, Bacillus anthracis, multiplex microsphere cleavage assay, validation set (AID 588461); conditions: flow cytometry, at 10 µM, stronger effect = higher value

Measured: inhibition

CC(C)C12CN3CC(C(C)C)(CN(C1)C3c1ccccc1O)C2=O (centres undefined)
inactive: [1] 4.7% | [2] 1.2% | [3] -5.3%

Nc1nnc(-c2cccc(Cl)c2Cl)c(N)n1
inactive: [1] 1.3% | [2] 0.8% | [3] -5.9%

CC(=O)O[C@H]1C[C@@]2(C)[C@@H](C[C@@H](O)[C@H]3[C@@]4(C)CC[C@@H](O)[C@@H](C)C4CC[C@@]32C)/C1=C(\CCC=C(C)C)C(=O)O (some centres undefined)
inactive: [1] -2.5% | [2] -0.2% | [3] 1.4%

O=C(O)C1Sc2[nH]c(=O)sc2C2c3ccc(O)cc3OC(=O)C12 (centres undefined)
inactive: [1] -6.1% | [2] -1% | [3] -16.5%

Cc1nc2c(c3c1[nH]c1ccccc13)C(=O)CC(C)(C)C2
inactive: [1] 2.1% | [2] 0.3% | [3] 6%

NCc1ccccc1COc1ccccc1
inactive: [1] 2.3% | [2] 0.1% | [3] -1.7%

O=C(O)CCC(=O)c1ccc(-c2ccccc2)cc1
inactive: [1] -4.5% | [2] -1.1% | [3] 2.1%

CSCCC1NC2(C(=O)Nc3ccc(Cl)cc32)[C@@H]2C(=O)N(C3CCCC3)C(=O)[C@H]12 (some centres undefined)
inactive: [1] 0.8% | [2] -1.4% | [3] -11.2%

O=C1Cc2ccccc2C(c2ccccc2)N1 (centres undefined)
inactive: [1] -0.1% | [2] -0.3% | [3] -3.1%

CCOc1ccc2[nH]c3c(=O)n(CCc4ccc(OC)cc4)cnc3c2c1
inactive: [1] 1.7% | [2] 2% | [3] 0.2%

O=C(O)C[C@@H](O)C(=O)O
inactive: [1] 0.4% | [2] -0.4% | [3] -1.2%

O=C1c2ccccc2C2(c3ccccc3)NCCN12 (centres undefined)
inactive: [1] -1.6% | [2] -1.3% | [3] 8.5%

CC(=O)O[C@H]1CC[C@H]2[C@@H]3CCc4cc(O)ccc4[C@H]3CC[C@]12C
inactive: [1] -3.4% | [2] -0.9% | [3] -2.4%

Clc1ccc2c(c1)CCc1cccnc1C2=C1CCNCC1
inactive: [1] -4.1% | [2] -0.7% | [3] 5.5%

NS(=O)(=O)c1cc(C2(O)NC(=O)c3ccccc32)ccc1Cl (centres undefined)
inactive: [1] -0.2% | [2] -1.6% | [3] -7.1%

COc1ccc(C2CNC(=O)C2)cc1OC1CCCC1 (centres undefined)
inactive: [1] 7.8% | [2] -0.3% | [3] 1%

Nc1ccc(N=Nc2ccccc2)c(N)n1
inactive: [1] -2% | [2] -0.2% | [3] -0.6%

Cc1ccc2c(c1)OC(=O)CC2c1ccccc1 (centres undefined)
inactive: [1] -4.2% | [2] -1.1% | [3] -4.4%

CCOc1ccc2oc(-c3ccccc3)c(C(=O)O)c2c1
inactive: [1] -1.1% | [2] -0.2% | [3] -3.1%

c1ccc(-c2ccccn2)nc1
inactive: [1] -0.7% | [2] 0.3% | [3] 6.3%

Cc1ccsc1/C=N\NC(=O)c1ccc2c(c1)OCO2
inactive: [1] 2.9% | [2] 0.4% | [3] -1.3%

COc1cccc(-n2c(C)c3c(OC)cccc(=O)c3c2C)c1
inactive: [1] -8.1% | [2] -0.7% | [3] -13.5%

Cn1c(=O)[nH]c(=O)c2c1ncn2CCN1CCOCC1
inactive: [1] 3.5% | [2] -1.5% | [3] -2.5%

CCOC(=O)c1c(C)oc2c1C(=O)c1ccccc1C2=O
inactive: [1] 3.1% | [2] 1.4% | [3] -9.3%

O=C(Nc1ccc(Oc2c(F)c(F)c(F)c(F)c2F)cc1)OC1CCN2Cc3ccccc3N=C12 (centres undefined)
inactive: [1] -1.9% | [2] -1.4% | [3] 2.6%

Cc1ccc2c(c1C)NC(C(=O)O)C1CC=CC21 (centres undefined)
inactive: [1] -5.3% | [2] -1.9% | [3] -13.2%

CN(C)CCOCCOc1ccc(Cl)cc1Br
inactive: [1] 6.4% | [2] 1% | [3] -5.5%

CCn1ccnc1CN(C)Cc1cn(-c2cccc(C)c2)nc1-c1cccc(F)c1
inactive: [1] 0.6% | [2] -0.3% | [3] -3.5%

COc1ccccc1C1(CC(=O)N2CCCCC2)CCOC(C(C)C)C1 (centres undefined)
inactive: [1] 1.1% | [2] -0.2% | [3] -3.3%

CC(=O)[C@H]1[C@H](C#N)C[C@H]2[C@@H]3CC=C4C[C@@H](O)CC[C@]4(C)[C@H]3CC[C@@]21C
inactive: [1] 4.5% | [2] 1.4% | [3] 4.8%

OCC1(CCOc2ccccc2)CCN(CCCn2cccn2)CC1
inactive: [1] -0.5% | [2] -1% | [3] -1.4%

Nc1c2c(nc3ccccc13)CCCC2
inactive: [1] 5.3% | [2] 1.5% | [3] -0.3%

C[C@H]1O[C@@H](O[C@H]2[C@@H](O)C[C@H](O[C@H]3[C@@H](O)C[C@H](O[C@H]4CC[C@@]5(C)[C@H](CC[C@@H]6[C@@H]5C[C@@H](O)[C@]5(C)[C@@H](C7=CC(=O)OC7)CC[C@]65O)C4)O[C@@H]3C)O[C@@H]2C)C[C@H](O)[C@@H]1O
inactive: [1] 2.7% | [2] -0.7% | [3] -2.8%

CCN(Cc1cnn(C)c1)Cc1nc(C(c2ccccc2)c2ccccc2)no1
inactive: [1] 0.3% | [2] -2.2% | [3] -3.7%

CNCCCC1c2ccccc2C=Cc2ccccc21
inactive: [1] -5.9% | [2] -1.6% | [3] -1%

CC(=O)OCC(OC(C)=O)C(OC(C)=O)C(OC(C)=O)C(=O)Nc1cccc(C)c1 (centres undefined)
inactive: [1] 3.7% | [2] 1.2% | [3] 3.1%

CC1(C)CC(=O)c2cnc(NC(=O)C3CCCC3)nc2C1
inactive: [1] 1.2% | [2] -1.3% | [3] -3.2%

C[C@H]1O[C@H]1P(=O)(O)O
inactive: [1] -0.1% | [2] 1.1% | [3] -2%

C=CC1=C(C(=O)O)N2C(=O)C(NC(=O)Cc3ccccc3)C2SC1 (centres undefined)
inactive: [1] 2.1% | [2] 0.1% | [3] -3.4%

CCNC1=C(Cl)C(=O)c2ccccc2C1=O
inactive: [1] 1.2% | [2] -0.3% | [3] -6%

Cn1c(=S)n(C)c2ccccc21
inactive: [1] 4% | [2] 0.1% | [3] 2.8%

CCC(C)NCCOc1ccccc1C (centres undefined)
inactive: [1] 1.2% | [2] -0.1% | [3] 5.2%

Cc1cccc(OCC(=O)Nc2ccc(C(=O)NCC(C)C)cc2)c1
inactive: [1] 4.2% | [2] 0.3% | [3] -4.3%

COc1cc2[nH]c3c(=O)n(CCN4CCOCC4)cnc3c2cc1OC
inactive: [1] 0.3% | [2] 0.1% | [3] 1%

CC(=O)OC(CC(=O)O)C[N+](C)(C)C (centres undefined)
inactive: [1] 3.4% | [2] 0% | [3] -3.6%

COCCOC(=O)c1c(C)oc2ccc(OCc3cc(C(=O)OC)oc3C)cc12
inactive: [1] -0.6% | [2] -0.8% | [3] 1.6%

CC(C)(C)c1csc(N/N=C/c2cccnc2)n1
inactive: [1] -3.3% | [2] 0.5% | [3] 0.6%

Cc1ccc(S(=O)(=O)n2ccnc2)cc1C
inactive: [1] 1.4% | [2] -0.3% | [3] -1.7%

CC(C)NS(=O)(=O)c1ccc(OCC(=O)Nc2cccc(F)c2)cc1
inactive: [1] -3.9% | [2] -0.3% | [3] -0.8%

O=P(O)(O)CP(=O)(O)O
inactive: [1] -9% | [2] -3% | [3] -3.7%

CN(C)c1ccc(C(CN)c2c[nH]c3ccccc23)cc1 (centres undefined)
inactive: [1] -5.8% | [2] -1.5% | [3] -3.4%

C/C=C(/C(=C/C)c1ccc(O)cc1)c1ccc(O)cc1
inactive: [1] -1.2% | [2] -0.3% | [3] 3.5%

COc1cccc(=O)c2c(C)n(CC(=O)c3ccccc3)c(C)c12
inactive: [1] -4.4% | [2] 0.1% | [3] -9.8%

CCOC(=O)c1cccc(P(C)(C)=O)c1
inactive: [1] -1.1% | [2] -0.5% | [3] -5%

Cc1ccc(OCc2nc(-c3cccnc3)no2)cc1C
inactive: [1] -0.8% | [2] 0.4% | [3] -6.5%

Cc1ccc(C(=O)COC(=O)c2cccc(N3C(=O)c4c(C)nc5ccccc5c4C3=O)c2)cc1C
inactive: [1] -1.2% | [2] -1.1% | [3] -0.1%

CCc1cccc2c3c([nH]c12)C(CC)(CC(=O)O)OCC3 (centres undefined)
inactive: [1] -3.9% | [2] -0.3% | [3] -0.8%

O=C(c1ccc(O)cc1)c1ccc(O)cc1O
inactive: [1] -0.9% | [2] 1.3% | [3] -0.6%

COc1ccc(CC(=O)NCC2(c3ccc(OC)c(OC)c3)CCOCC2)cc1
inactive: [1] 3.5% | [2] -0.9% | [3] -1.6%

c1ccc(Cn2ncc3c(Nc4ccccc4)ncnc32)cc1
inactive: [1] 1.6% | [2] -1.4% | [3] -0.5%

Nc1nc(SCc2ccc([N+](=O)[O-])cc2)c2ncn(C3OC(CO)C(O)C3O)c2n1 (centres undefined)
inactive: [1] 0.3% | [2] 1% | [3] 5%

O=c1c(-c2ccc3c(c2)OCCO3)coc2cc(OC3OC(CO)C(O)C(O)C3O)ccc12 (centres undefined)
inactive: [1] 0.2% | [2] 0.1% | [3] 6.4%

CCC(C)n1ncn(-c2ccc(N3CCN(c4ccc(OCC5COC(Cn6cncn6)(c6ccc(Cl)cc6Cl)O5)cc4)CC3)cc2)c1=O (centres undefined)
inactive: [1] 2.7% | [2] -0.4% | [3] 4.4%
